This assay deals with OCI-AML2. Description: cell viability relative to vehicle control; higher = less cytotoxic. The settings on record: 10 µM; SRSF2 genotype: P95H/wt. In outline:
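CRISPR-edited SRSF2 P95 mutant and isogenic wild-type clones of four leukaemia lines were screened against Selleck bioactive, kinase and epigenetic probe libraries, with identity-inconsistent compounds removed. Compounds were acoustically dispensed into 384-well plates at a single 10 µM dose, with 2000 cells in 50 µL medium per well. After 48 h, supernatant was removed and CellTiter-Glo luminescence was read. Viability was expressed as percent of the on-plate DMSO vehicle control, analysed in Genedata Screener.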
For orientation: cell viability means a read-out of living cells in per cent, often relative to untreated cells. Take `CC1=C(CC[C@@H](C)CO[C@@H]2O[C@H](CO)[C@@H](O)[C@H](O)[C@H]2O)O[C@H]2C[C@H]3[C@@H]4CC=C5C[C@@H](O[C@@H]6O[C@H](CO)[C@@H](O[C@@H]7O[C@@H](C)[C@H](O)[C@@H](O)[C@H]7O)[C@H](O)[C@H]6O[C@@H]6O[C@@H](C)[C@H](O)[C@@H](O)[C@H]6O)CC[C@]5(C)[C@H]4CC[C@]3(C)[C@@H]12` [Pseudoprotodioscin]: the cell viability is 110%.
Take `O=C(NC[C@H](O)CN1CCc2ccccc2C1)c1cc(NC2COC2)ncn1`: the cell viability is 76.3%.
As for `CCCc1cc(C)[nH]c(=O)c1CNC(=O)c1cc(-c2ccc(N3CCN(C)CC3)nc2)nc2c1cnn2C(C)C`, the cell viability amounted to 0.4%.
Take `Cc1cc(NS(=O)(=O)c2ccc(N)cc2)nc(C)n1` [sulfaisodimidine]: the cell viability came out at 112%.
Consider `Cn1cnc(-c2cc3nccc(Oc4ccc(NC(=S)NC(=O)Cc5ccccc5)cc4F)c3s2)c1`, for which the cell viability stood at 49.2%.
Take `Fc1ccc(C(c2ccc(F)cc2)N2CCN(C/C=C/c3ccccc3)CC2)cc1` [Flunarizine 2HCl]: the cell viability was found to be 28.7%.
`CNc1cccc(CCOc2ccc3c(c2)CN(CC(F)(F)F)C(=O)[C@H](CC(=O)O)C3)n1`: the cell viability turned out to be 100%.
On to `Cc1cccc(-c2[nH]c(C(C)(C)C)nc2-c2ccc3c(c2)OCO3)n1`, for which the cell viability was found to be 52.6%.
For `CCOc1ccc(Cc2cc([C@]34OC[C@](CO)(O3)[C@@H](O)[C@H](O)[C@H]4O)ccc2Cl)cc1` [Ertugliflozin] the value was 104%; for `COC(=O)[C@H](c1ccccc1Cl)N1CCc2sccc2C1` [Clopidogrel (Plavix)], 85.4%; for `CCCCCCCCCCCCCCCC(=O)OC` [Methyl palmitate], 102%.
On to `O=[N+]([O-])c1ccc(S(=O)(=O)N2CCN(c3ccnc4cc(Cl)ccc34)CC2)c([N+](=O)[O-])c1`, for which the cell viability is 0.47%.
Turning to `Clc1ccc(COC(Cn2ccnc2)c2ccc(Cl)cc2Cl)c(Cl)c1` (centres undefined) [Miconazole (Monistat)], the cell viability turned out to be 65.5%.
With `C[n+]1cc2c3c(ccc2c2ccc4cc5c(cc4c21)OCO5)OCO3` [Sanguinarine chloride], the cell viability worked out at 0.31%.
For `CC1(C)Cc2c(sc(NC(=O)c3ccn[nH]3)c2C(N)=O)C(C)(C)O1`, the cell viability turned out to be 101%.
In the case of `CCN=C1N[C@@H]2[C@@H](O)[C@H](O)[C@@H](CO)O[C@@H]2S1` [Thiamet G], the cell viability worked out at 101%.
Consider `O=C(c1cccc(Cl)c1F)N1CCN(Cc2cccc(Nc3nccs3)n2)CC1`, for which the cell viability was determined as 35.6%.
As to `O=C(Cn1ccnc1[N+](=O)[O-])NCc1ccccc1` [Benznidazole], the cell viability is 103%.
For the molecule `CC[C@@]1(O)C(=O)OCc2c1cc1n(c2=O)Cc2cc3cc(O)ccc3nc2-1` [Hydroxy Camptothecine], the cell viability came to 0.49%.
In the case of `C[C@H](Nc1ncnc2[nH]cnc12)c1cc2ccc(F)cc2nc1-c1ccccn1`, the cell viability came to 64.5%.
In the case of `CC1(C)[C@@H](O[C@H]2O[C@H](C(=O)O)[C@@H](O)[C@H](O)[C@H]2O[C@@H]2O[C@H](C(=O)O)[C@@H](O)[C@H](O)[C@H]2O)CC[C@]2(C)[C@H]3C(=O)C=C4[C@@H]5C[C@@](C)(C(=O)O)CC[C@]5(C)CC[C@@]4(C)[C@]3(C)CC[C@@H]12` [Dipotassium glycyrrhizinate], the cell viability was found to be 101%.
Consider `O=C(NC1(c2ccccc2)CC1)c1c(CN2CCC(N3CCCCC3)CC2)c(-c2cccc(C(F)(F)F)c2)nc2cc(Br)ccc12`, for which the cell viability came out at 1.08%.
With `O=c1cc(-c2ccc(O)cc2)oc2cccc(O)c12` [4',5-Dihydroxyflavone], the cell viability came out at 66.4%.
Turning to `C[C@@H]1CC[C@H]2C(C)(C)[C@H]3C[C@@]12CC[C@@]3(C)O` [Cedrol], the cell viability was found to be 98.2%.
The same measure for `N#Cc1cc2cc(CN3CCC(Nc4ncnc5sc(CC(F)(F)F)cc45)CC3)ccc2[nH]1`: 0.63%.
For `CCC(CC)(NC(=O)C(C)C)C(=O)N[C@@H](CCCN=C(N)N)C(=O)NC1(C(=O)NC(c2ccc(F)cc2)c2ccc(F)cc2)CCCC1` the value was 97.9%.
The same measure for `CNCCc1ccccn1` [Betahistine]: 102%.
For `O=C(O)c1ccc(O)cc1` [4-Hydroxybenzoic acid], the cell viability was 87%.
For `CC(C)C(=O)Nc1ccc([N+](=O)[O-])c(C(F)(F)F)c1` [Flutamide (Eulexin)], the cell viability turned out to be 90.5%.

For the origin of these results see the supplement of paper PMC10981050.
